Data published in PubChem BioAssay (EPA / NIEHS).
Inconclusive results are not listed. Calls of active or inactive are those of the source. How the source made its calls, unless noted: active means hit-call score of the fitted dose curve at least 0.9, where 1 is the maximum; inactive means score below 0.9.

Experiments:
[1] = Tanguay_ZF_120hpf_MUSC: Oregon State University Tanguay Lab 120 Hour Post-fertilization zebrafish Assay for Muscle Malformation (AID 2284401)
Method in brief: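 Dechorionated Tropical 5D wild-type zebrafish embryos exposed statically from 6 to 120 hpf at 28C, one per well, in 0.64% DMSO. Muscle malformation scored present/absent by brightfield microscopy at 120 hpf, fitted against DMSO.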

[2] = UKN5_HCS_SBAD2_cell_viability: Viability Assessment in the University of Konstanz (UKN) Leist Lab Neurite Outgrowth Assay in human iPSC-derived immature Dorsal Root Ganglia Neurons (UKN5) (AID 2284056)
Method in brief: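 iPSC-derived immature peripheral neurons (SBAD2) seeded on Matrigel with CHIR99021, SU5402 and DAPT, dosed 1 h later for 24 h. Viability from Hoechst H-33342 and calcein-AM live staining, high-content imaging; bidirectional fit versus DMSO.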

[3] = UKN5_HCS_SBAD2_neurite_outgrowth: University of Konstanz (UKN) Leist Lab Neurite Outgrowth Assay in human iPSC-derived immature Dorsal Root Ganglia Neurons (UKN5) (AID 2284070); conditions: actives raise or lower the signal
Method in brief: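 SBAD2 neurons, 24 h compound treatment, calcein-AM neurite area via HCS imaging; DMSO baseline, gain or loss of signal.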

[4] = UKN2_HCS_IMR90_neural_migration: University of Konstanz (UKN) Leist Lab Neural Crest Cell Migration Assay in human induced IMR90 Pluripotent Stem Cells (UKN2) (AID 2284204); conditions: actives raise or lower the signal
Method in brief: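 iPSC-derived IMR90 neural crest cells on PLO/laminin/fibronectin were seeded around silicone stoppers; after stopper removal, migration in N2-S medium with EGF and FGF ran 24 h before 24 h chemical exposure. Calcein-AM/Hoechst high-content imaging; bidirectional fit versus DMSO.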

[5] = UKN4_HCS_LUHMES_neurite_outgrowth: University of Konstanz (UKN) Leist Lab Neurite Outgrowth Assay in human LUHMES cells (UKN4) (AID 2284206); conditions: actives raise or lower the signal
Method in brief: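 2-day-differentiated LUHMES, 24 h cpd exposure, live calcein-AM + H-33342 stain, HCS fluorescence imaging of neurite area; DMSO = baseline, bidirectional fit.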

[6] = IUF_NPC1b_proliferation_BrdU_72hr: Leibniz Research Institute for Environmental Medicine (IUF) 72-hour Neural Progenitor Cell Bromodeoxyuridine (BrdU) Proliferation Assay (NPC1b) (AID 2284207)
Method in brief: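 hNPC spheres (primary, GW 16-19 fetal cortex), single sphere/well, EGF+FGF medium; 72 h compound, no renewal; BrdU pulse last 16 h; luminescent ELISA; activity vs DMSO baseline; growth-factor withdrawal as positive control.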

[7] = IUF_NPC1a_proliferation_area_72hr: Leibniz Research Institute for Environmental Medicine (IUF) 72-hour Neural Progenitor Cell Proliferation Area Assay (NPC1a) (AID 2284208)
Method in brief: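 Proliferation read as increase in sphere area by phase-contrast imaging over 72 h continuous compound exposure (no renewal) of hNPC spheres grown with EGF/FGF at 37C, 5% CO2. Growth-factor withdrawal served as positive control; DMSO as baseline.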

[8] = IUF_NPC1_viability_72hr: Viability Assessment at 72 hours in the Leibniz Research Institute for Environmental Medicine (IUF) Neural Progenitor Cell Proliferation Assay (NPC1) (AID 2284209)
Method in brief: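 Each well receives one 0.3 mm progenitor sphere from fetal brain cortex; test chemical is added at plating and left three days. Viability comes from alamar blue fluorescence, multiplexed with LDH and BrdU readouts in the same well.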

[9] = UKN4_HCS_LUHMES_cell_viability: Viability Assessment in the University of Konstanz (UKN) Leist Lab Neurite Outgrowth Assay in human LUHMES cells (UKN4) (AID 2284232)
Method in brief: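 Human dopaminergic-model LUHMES neurons were exposed to chemicals for 24 h after a 2-day differentiation. Viability was scored by imaging Hoechst H-33342 staining, with activity fitted in both directions relative to DMSO controls.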

[10] = UKN2_HCS_IMR90_cell_viability: Viability Assessment in the University of Konstanz (UKN) Leist Lab Neural Crest Cell Migration Assay in human induced IMR90 Pluripotent Stem Cells (UKN2) (AID 2284233);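 further: viability of neural crest cells differentiated from IMR90 iPSC measured by calcein-AM fluorescence imaging; cells exposed to compound for 24 h after a 24 h migration phase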
Method in brief: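 iPSC-derived (IMR90) neural crest cells seeded around silicone stoppers on PLO/laminin/fibronectin; after 24 h migration in N2-S with EGF/FGF, chemical added for 24 h. Calcein-AM/Hoechst stained 30 min, high-content imaged; bidirectional fit versus DMSO.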

[11] = IUF_NPC2c_oligodendrocyte_migration_120hr: Leibniz Research Institute for Environmental Medicine (IUF) 120-hour Neural Progenitor Cell Migration Assay for Oligodendrocyte Migration (NPC2c) (AID 2284297);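 further: O4-positive oligodendrocyte migration distance divided by radial glia migration distance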
Method in brief: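 Exposure runs 5 days from differentiation onset at 37C, seven concentrations plus solvent control, DMSO at most 0.1%, applied to primary hNPC spheres on laminin. After fixation, O4 immunostaining gives oligodendrocyte distance from the sphere core, relative to radial glia migration.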

[12] = IUF_NPC2a_radial_glia_migration_120hr: Leibniz Research Institute for Environmental Medicine (IUF) 120-hour Neural Progenitor Cell Migration Assay for Radial Glia Migration (NPC2a) (AID 2284298)
Method in brief: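 Migration distance in um, sphere core edge to migration-area edge, derived by nuclei-density algorithm from Hoechst images after 120 h compound exposure. Primary hNPC spheres differentiated on poly-D-lysine/laminin in N2 medium, 37C; medium half-replaced day 3.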

[13] = IUF_NPC2a_radial_glia_migration_72hr: Leibniz Research Institute for Environmental Medicine (IUF) 72-hour Neural Progenitor Cell Migration Assay for Radial Glia Migration (NPC2a) (AID 2284299)
Method in brief: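 Migration out of plated human neural progenitor spheres is scored at 72 h as the distance in um from the sphere core edge to the edge of the migration area. Values are the mean of four manual measurements per well, normalised to DMSO.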

[14] = IUF_NPC2b_neuronal_migration_120hr: Leibniz Research Institute for Environmental Medicine (IUF) 120-hour Neural Progenitor Cell Migration Assay for Neuron Migration (NPC2b) (AID 2284300)
Method in brief: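 TUBB3-positive neurons are imaged after 120 h of differentiation, and their mean distance from the sphere edge is normalised to radial glia migration. Single 0.3 mm fetal hNPC spheres on poly-D-lysine/laminin received 7 compound concentrations, ≤0.1% DMSO, refreshed at day 3.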

[15] = IUF_NPC3_neuronal_differentiation_120hr: Leibniz Research Institute for Environmental Medicine (IUF) 120-hour Neuronal Differentiation Assay (NPC3) (AID 2284301)
Method in brief: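 Primary human fetal neural progenitor spheres (GW 16-19, 0.3 mm) plated on poly-D-lysine/laminin in N2 medium, exposed from day 0 for 120 h with half-medium refresh at day 3. TUBB3+ cells as percent of Hoechst nuclei in migration area; DMSO baseline.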

[16] = IUF_NPC4_neurite_length_120hr: Leibniz Research Institute for Environmental Medicine (IUF) 120-hour Neuronal Morphology Assay for Neurite Length (NPC4) (AID 2284302)
Method in brief: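 Human fetal cortex (GW 16-19) neural progenitor spheres, 0.3 mm, were plated on poly-D-lysine/laminin in N2 differentiation medium and exposed from day 0 for 120 h, half-feeding at day 3. Mean TUBB3+ neurite length (µm) came from skeletonized images, relative to DMSO.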

[17] = IUF_NPC4_neurite_area_120hr: Leibniz Research Institute for Environmental Medicine (IUF) 120-hour Neuronal Morphology Assay for Neurite Area (NPC4) (AID 2284305; active means hit-call score of the fitted dose curve at least 0.9, where 1 is the maximum)
Method in brief: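 Human fetal cortex-derived neural progenitor spheres (0.3 mm, GW 16-19) plated on poly-D-lysine/laminin in N2 differentiation medium and exposed from day 0 for 120 h across 7 concentrations plus solvent control. Neurite area is mean pixel area per TUBB3-positive neuron via skeletonization, analysed relative to DMSO.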

[18] = IUF_NPC2-5_cytotoxicity_72hr: Cytotoxicity Assessment at 72 hours in the Leibniz Research Institute for Environmental Medicine (IUF) Neural Progenitor Cell Migration and Differentiation Assay for Cytotoxicity (NPC2-5) (AID 2284306; active means hit-call score of the fitted dose curve at least 0.9, where 1 is the maximum;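 further: LDH release into supernatant measured by resorufin fluorescence marking membrane damage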)
Method in brief: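 Human fetal (GW 16-19) neural progenitor spheres, 0.3 mm, plated on poly-D-lysine/laminin in N2 differentiation medium and exposed from day 0 to 7 concentrations plus solvent control (DMSO ≤0.1%). LDH-dependent resazurin-to-resorufin fluorescence in supernatant at 72 h.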

[19] = IUF_NPC2-5_cytotoxicity_120hr: Cytotoxicity Assessment at 120 hours in the Leibniz Research Institute for Environmental Medicine (IUF) Neural Progenitor Cell Migration and Differentiation Assay (NPC2-5) (AID 2284307; active means hit-call score of the fitted dose curve at least 0.9, where 1 is the maximum)
Method in brief: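 Membrane-integrity loss measured as LDH activity in medium supernatant via resazurin-to-resorufin fluorescence after 120 h exposure. hNPC spheres from GW 16-19 fetal cortex differentiated on poly-D-lysine/laminin, 37C, medium half-refreshed day 3; seven concentrations, DMSO max 0.1%.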

[20] = IUF_NPC2-5_cell_number_120hr: Cell Number Assessment at 120 hours in the Leibniz Research Institute for Environmental Medicine (IUF) Neural Progenitor Cell Migration and Differentiation Assay (NPC2-5) (AID 2284308);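 further: count of Hoechst-stained nuclei in migration zone around plated human neural progenitor spheres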
Method in brief: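 Counting of all Hoechst-stained nuclei in the migration area at 120 h, versus DMSO control. Primary hNPC spheres differentiated on poly-D-lysine/laminin in N2 medium at 37C, dosed from day 0 (7 concentrations, DMSO ≤0.1%), half-refed day 3.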

[21] = IUF_NPC2-5_viability_120hr: Viability Assessment at 120 hours in the Leibniz Research Institute for Environmental Medicine (IUF) Neural Progenitor Cell Migration and Differentiation Assay (NPC2-5) (AID 2284312)
Method in brief: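 Human fetal (GW 16-19) neural progenitor spheres of 0.3 mm were plated on poly-D-lysine/laminin in N2 differentiation medium and exposed from day 0 for 120 h, with half-medium refresh at day 3. Viability was read as alamar blue resazurin-to-resorufin fluorescence against DMSO.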

[22] = IUF_NPC1_cytotoxicity_72hr: Cytotoxicity Assessment at 72 hours in the Leibniz Research Institute for Environmental Medicine (IUF) Neural Progenitor Cell Proliferation Assay (NPC1) (AID 2284332; active means hit-call score of the fitted dose curve at least 0.9, where 1 is the maximum;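 further: rising LDH signal means more cytotoxicity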)
Method in brief: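 hNPC spheres (fetal brain, gestational week 16-19) grown under proliferative EGF/FGF conditions, pH 7.2-7.6, were treated continuously for 72 h. Cytotoxicity came from LDH-coupled resazurin fluorescence in each well's supernatant.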

Measured: outcome

O=C(F)C1(F)C(F)(F)C(F)(F)C(F)(F)C(F)(F)C1(F)F
inactive: [1]

FC(F)(F)C(F)(F)C(F)(F)C(F)(F)C(F)(F)C(F)(F)C(F)(F)CCI
inactive: [1]

OCC(F)(F)C(F)(F)C(F)(F)C(F)(F)C(F)(F)C(F)(F)F
inactive: [1]

O=P(O)(O)CCC(F)(F)C(F)(F)C(F)(F)C(F)(F)C(F)(F)C(F)(F)C(F)(F)C(F)(F)F
inactive: [1]

CC(C)(C)C(=O)CC(=O)C(F)(F)C(F)(F)C(F)(F)F
inactive: [1]

FC(F)(F)C(F)(F)C(F)(F)C(F)(F)C(F)(F)C(F)(F)I
inactive: [1]

NS(=O)(=O)C(F)(F)C(F)(F)C(F)(F)C(F)(F)C(F)(F)C(F)(F)F
inactive: [1]

CC1(C)C(C=C(Cl)Cl)[C@H]1C(=O)O[C@H](C#N)c1cccc(Oc2ccccc2)c1 (stereo partly drawn)
not listed: [1]
inactive: all other assays above
